Screens (PubChem)
Compounds with a hit are over-represented: about 10% of the library has one in this group of screens.
G9a inh: G9a (human) methyltransferase inhibition. Q96KQ7. G9a H3K9 monomethylation, AlphaScreen, 2 h. Potency, µM (series often up to 102 µM), for the others: at the highest dose activity, negative = inhibition, usual class: inhibitors. hit rate 8.8% among 350,000. AID 504332; also: % is scaled to controls: 0 for no effect and ±100 for the full control effect; nearly all actives have a fitted effect of over 75% in size
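Quantitative HTS format: methyltransferase activity on a biotin-tagged H3K9 peptide is measured by AlphaScreen, using a rabbit anti-monomethyl-H3K9 antibody with streptavidin donor and anti-IgG acceptor beads. Final levels are 20 nM enzyme, 500 nM peptide, 20 uM SAM; 2 h RT.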
L3MBTL1 block: blocks human L3MBTL1; AlphaScreen L3MBTL1–H3K9me1 peptide binding; Potency, µM (series often up to 57.1 µM), for inactives: top-dose activity, negative = inhibition, actives largely listed as inhibitors; hit rate 0.66% among 230,000; also: % is scaled to controls: 0 for no effect and ±100 for the full control effect; nearly all actives have a fitted effect of over 60% in size
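Read-out is AlphaScreen signal from streptavidin donor and nickel chelate acceptor beads (10 ug/mL final each) bridging L3MBTL1 (50 nM) and biotinylated K9-monomethylated H3(1-15) peptide (75 nM), after 30 min compound exposure at room temperature.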
BAZ2B inh: blocks human BAZ2B; Q9UIF8; AlphaScreen BAZ2B-H3K14Ac peptide displacement; Potency, µM (highest dose often 114 µM), inactives show at the top dose activity change, negative = inhibition, hits mostly inhibitors; hit rate 4.4% among 360,000; AID 504333; also: % is scaled to controls: 0 for no effect and ±100 for the full control effect; nearly all actives have a fitted effect of over 60% in size
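AlphaScreen displacement: compounds (up to 110uM) incubated 30 min at room temperature with a preformed 50 nM BAZ2B/50 nM biotinylated H3K14Ac peptide complex in PBS pH 7.4 with Tween-20. Donor and acceptor beads at 10 ug/mL final added, 20 min light-protected before reading.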
JMJD2A Tudor: blocks the human JMJD2A Tudor domain; hit rate 4.4% among 390,000; AlphaScreen JMJD2A-Tudor / H3K4me3 peptide binding; Potency, µM (highest dose often 114 µM), for inactives: at the highest dose activity change, negative = inhibition, hits mostly inhibitors; AID 504339; also: % is scaled to controls: 0 for no effect and ±100 for the full control effect; nearly all actives have a fitted effect of over 50% in size
HP1b binding inh: blocks HP1-beta chromodomain binding to methylated histone tails. P83916. AlphaScreen HP1-beta / biotin-H3K9me3 peptide binding. Potency, µM (highest dose often 114 µM), without a hit: top-dose activity change, negative = inhibition, hits mostly inhibitors. hit rate 0.56% among 390,000. AID 540317; also: nearly all actives have a fitted effect of over 70% in size
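Compound inhibition of the preformed complex between 50 nM HP1-beta and 50 nM biotinylated H3K9me3 peptide was read by AlphaScreen. Buffer was PBS pH 7.4 with 0.01% Tween-20. Incubations ran 30 min at room temperature, with 10 ug/mL donor/acceptor beads.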
GLS inh: inhibitors of human glutaminase (GLS); GLS enzymatic activity, qHTS titration; Potency, µM (series often up to 45.5 µM), without a hit: at the highest dose activity change, negative = inhibition, hits mostly inhibitors; hit rate 0.21% among 410,000; AID 624170; also: % is scaled to controls: 0 for no effect and ±100 for the full control effect
Target sequence (O94925 whole entry, looked up): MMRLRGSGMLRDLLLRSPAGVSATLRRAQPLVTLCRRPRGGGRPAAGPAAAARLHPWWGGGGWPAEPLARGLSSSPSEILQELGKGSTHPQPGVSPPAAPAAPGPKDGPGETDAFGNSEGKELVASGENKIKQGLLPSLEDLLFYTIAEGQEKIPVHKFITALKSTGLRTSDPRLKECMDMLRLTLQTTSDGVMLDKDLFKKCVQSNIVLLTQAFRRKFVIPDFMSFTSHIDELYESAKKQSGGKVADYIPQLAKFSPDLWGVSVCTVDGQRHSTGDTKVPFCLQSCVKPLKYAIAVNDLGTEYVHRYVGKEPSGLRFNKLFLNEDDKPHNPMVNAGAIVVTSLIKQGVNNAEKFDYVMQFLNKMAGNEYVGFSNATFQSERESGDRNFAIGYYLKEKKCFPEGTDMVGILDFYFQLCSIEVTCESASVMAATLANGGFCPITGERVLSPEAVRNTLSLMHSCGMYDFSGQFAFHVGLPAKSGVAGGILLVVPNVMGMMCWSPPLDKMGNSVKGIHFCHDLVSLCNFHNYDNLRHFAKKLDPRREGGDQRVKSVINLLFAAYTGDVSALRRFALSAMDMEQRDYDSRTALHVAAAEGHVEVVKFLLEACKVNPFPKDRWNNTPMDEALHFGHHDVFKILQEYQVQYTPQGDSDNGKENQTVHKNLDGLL
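Enzyme dispensed in phosphate buffer (45 mM, pH 8.2, 0.02% Tween-20), compounds pinned in, then 1 mM L-glutamine solution and the glutamate oxidase–HRP–Amplex Red mix added; fluorescence read immediately and again after 30 min at room temperature.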
The depositor's hits bear a star; u = inconclusive; x = no result shown; ! = a repeat was not active; [ ] = remark or other dose. Calls follow the shape of the dose curve; as a rule, active = well fitted curve in the direction sought with a large enough effect; inconclusive = small, poorly fitted or top-dose-only effect, or another doubt; inactive = no such curve, though single readings can be large; an effect the other way counts as inactive or inconclusive. Potency is read from the fitted curve at half-maximal effect.

SMILES	G9a inh	L3MBTL1 block	BAZ2B inh	JMJD2A Tudor	HP1b binding inh	GLS inh
Cc1cc(C)cc(N2C(=O)CSC23C(=O)N(CC(=O)NCCc2ccccc2)c2ccccc23)c1 (stereo not given)	-7%[59 µM]	x	7%[57.1 µM]	-32%	26%	5%
C=CCN=C1N[C@@H](c2ccccc2)C(C(=O)OC)=C(C)N1CC	40µM*!	1%	8%	-16%	24%	1%
CCOc1ccc(NC(=O)N(CCN2CCOCC2)Cc2ccc3c(c2)CCCN3CC)cc1	13%[0.501 µM]	-22%	45µM*	56µM*	u	44%
Cc1[nH]c2ccccc2c1CN1CCC(Cc2ccccc2)CC1	14µM*	1%	45µM*	0.79µM*	u	-2%
CCOc1ccc(OCC(=O)Nc2ccc(S(=O)(=O)Nc3cc(C)nc(C)n3)cc2)cc1	14µM*	30%[11.4 µM]	-6%	-28%	3%	5%
CCS(=O)(=O)c1nc(NC(C)=O)n[nH]1	5.6µM*	22%	50µM*	6%[11.4 µM]	0%	-17%
CCCCN(C(=O)C(C)N1C(=O)c2ccccc2C1=O)c1c(N)n(CCCC)c(=O)[nH]c1=O (stereo not given)	4%[12.7 µM]	2%	-2%	-4%	22%	-2%
CCn1c(=O)c(C(=O)CN(C)Cc2ccc(F)cc2)c(N)n(Cc2ccccc2)c1=O	2%	9%	-10%	-16%	4%	-6%
Nn1c(SCCOc2ccc(Cl)cc2)nnc1-c1cccnc1	u	2%	-4%	-26%	3%	0%
COc1ccc(CNC(=O)CN(C)S(=O)(=O)c2ccc3[nH]c4c(c3c2)CCCC4)cc1	u	x	u	u	-14%	7%
Cc1ccc(C(C(=O)NC2CCCCC2)N(Cc2ccccc2)C(=O)Cc2c[nH]c3ccccc23)o1 (stereo not given)	2.5µM*	-11%	u	u	1%	-2%
COc1ccc(S(=O)(=O)Nc2c(C)nc3nc(C)[nH]n3c2=O)cc1	-20%	x	11%	-5%	5%	33%
CCOc1cc(C2NC(=O)c3c(sc4c3CCN(C)C4)N2)ccc1OC(=O)c1ccc(Br)cc1 (stereo not given)	-1%[59 µM]	x	4%	-8%	53%	-4%
Oc1ccc(N2CCN(C(c3ccccn3)c3nnnn3C3CCCC3)CC2)cc1 (stereo not given)	1.8µM*	-5%	-11%	25µM*	u	49%
CCOc1ccc(/C=C/c2nc(C#N)c(N3CCN(c4ccc(OC)cc4)CC3)o2)cc1	-1%[59 µM]	x	-2%	-20%	-15%	0%
Cc1cccc(N2CC(C(=O)Nc3nnc(SCc4cccnc4)s3)CC2=O)c1 (stereo not given)	45µM*	x	-24%	u	7%	-2%
CC(C)C(=O)NC(CC(=O)O)c1ccccc1 (stereo not given)	-3%	9%	2%	4%	25%	14%
CC1=C(C(N)=O)C(c2cccc(C)c2)n2nc(-c3ccc(Cl)cc3)nc2N1 (stereo not given)	11%[59 µM]	x	3%	-6%	65%	6%
CCCCN(CC)CCCNC(=S)Nc1ccc2nc3n(c(=O)c2c1)CCCCC3	45µM*	4%	3%	-14%	13%	-13%
COCCn1c(C)nnc1SCC(=O)NNC(=O)c1ccc(Cl)cc1	50µM*	x	0%	4%	20%	20%
NC(=O)c1cc[n+](CC2=C(C(=O)O)N3C(=O)[C@@H](NC(=O)[C@H](c4ccccc4)S(=O)(=O)[O-])[C@@H]3SC2)cc1	5.6µM*	x	x	x	x	u
COc1ccc(S(=O)(=O)NNC(=O)Cc2csc(C)n2)cc1[N+](=O)[O-]	u	u	79µM*	u	4%	-1%
CN(C)c1cccc(/C=C(\C#N)c2ccccc2)c1	45µM*	-2%	-36%	-13%	21%	15%
CCOc1ccc(CCNC(=O)c2ccc3c(=O)[nH]c4c(C(=O)NC(C)C)sc(=S)n4c3c2)cc1	45µM*	x	u	9%	20%	u
O=C(CN1c2cccc3cccc(c23)S1(=O)=O)Nc1ccccc1	12%	-13%	x	-7%	21%	2%
SMILES	G9a inh	L3MBTL1 block	BAZ2B inh	JMJD2A Tudor	HP1b binding inh	GLS inh
NC(=O)C1CCN(c2csc3ccc(F)cc3c2=O)CC1	0%[59 µM]	x	-2%	-2%	31%[57 µM]	10%
Cc1cccc(CS(=O)(=O)c2ncc(Cl)c(C(=O)Nc3c(C)cccc3C)n2)c1	35µM*	x	-17%	-9%	88%	1%
COc1ccc(/C=N/NC(=O)CN2CCN(Cc3ccccc3)CC2)cc1Br	6%	-15%	-21%	-21%	-8%	0%
COc1ccc(C(=O)Nc2ccc(-c3n[nH]c(=S)o3)cc2)cc1	1.8µM*	x	u	u	26%	-11%
CS(=O)(=O)c1ccccc1C(=O)Nc1cc2c(cc1C(=O)O)OCCCO2	50µM*	x	3%	-30%	20%[57 µM]	0%
c1ccc(-c2nc3ccccc3[nH]2)nc1	-11%	-5%	-7%	u	22%	-1%
Cc1ccc(C(=O)C2=C(O)C(=O)N(Cc3ccco3)C2c2cccc(Br)c2)o1 (stereo not given)	u	x	u	u	-2%	-5%
CN1C(=O)/C(=C\C(=O)c2cccs2)c2ccccc21	20µM*	-4%	20µM*	50µM*	45µM*	4%
Cc1ccn2c(c1)nc(=S)n2C(=O)c1ccccc1	45µM*	-13%	9%	-14%	-24%	-9%
O=C(NCCCn1ccnc1)C1CCCN(S(=O)(=O)c2ccc(F)cc2)C1 (stereo not given)	14%[59 µM]	x	-11%	13µM*	23%	-3%
O=C(/C(=C/O)N=Nc1ccccc1)c1ccco1	-49%	-13%	u	u	u	61%
COc1cc(/C=C2\CC/C(=C\c3ccc(OCCO)c(OC)c3)C2=O)ccc1OCCO	45µM*	-3%	-21%	-18%	-2%	0%
Cc1ccc(C(=O)N(Cc2ccc(N(C)C)cc2)Cc2ccco2)cc1	14µM*	x	35µM*	40µM*	u	1%
Cc1ccc(C(=O)NCC(=O)N2CCCCCCC2)cc1C	0%[12.7 µM]	4%	10%	-1%	14%	-3%
COC1(OC)N=C(N)C2(C#N)C(c3ccccc3)NC(C)=CC12C#N (stereo not given)	x	2%	-24%	-10%	31%	17%
CN(C)CCCN1c2ccccc2C(C)(C)c2ccccc21	u	x	x	x	x	57%
CCOC(=O)C(C)Sc1nnc2cc(C)c3ccccc3n12 (stereo not given)	2%[59 µM]	x	-7%	-16%	12%	-8%
CC(=O)N1CCN(CC(=O)Nc2ccc(C)c(S(=O)(=O)N(C)C)c2)CC1	4.5µM*	0%	79µM*	5.6µM*	u	-3%
Cc1sc(NC(=O)C2CCCC2)c(C#N)c1C	7.1µM*	-7%	-1%	-19%	u	3%
O=C(CCN1C(=O)S/C(=C/c2ccccc2)C1=O)Nc1ccc(O)c(C(=O)O)c1	4%[0.0925 µM]	x	-15%	-8%	10%	-2%
Cc1cc(C)cc(NC(=O)c2cc(S(=O)(=O)N3CCCC3)ccc2F)c1	9%[59 µM]	x	4%	0%	25%	2%
